A selection: hits, their analogues and other compounds. The true share with any hit is near 2.6%.
ATXN2 expr inh – Primary qHTS for Inhibitors of ATXN expression. HEK-293 ATXN2-luciferase reporter, luminescence, 24 h. Potency, µM (highest dose often 57 µM), for the others: at the highest dose activity change, negative = inhibition, actives largely listed as inhibitors. 360,000 compounds, 0.72% hits. AID 1745845, 2022; also: potency is read from the fitted curve at half-maximal effect; % is scaled to controls: 0 for no effect and ±100 for the full control effect; nearly all actives have a fitted effect of over 55% in size
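qHTS (up to 57 uM final) was run with 24 h compound exposure of reporter cells at 37 °C. Each well was multiplexed: SteadyGlo luminescence measured ATXN2-luciferase expression after a fluorogenic Gly-Phe-AFC viability readout (25 uM final).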
uPA generation – qHTS for Inhibitors of Cell Surface uPA Generation. cell surface uPA generation assay, qHTS. Potency, µM (titrated, usually from 38.3 µM), inactives show at the top dose activity change, negative = inhibition, most hits filed as inhibitors. 330,000 compounds, 0.31% hits. AID 540303, 2011; active = well fitted inhibition curve with a large enough effect; inconclusive = small, poorly fitted or top-dose-only effect; inactive = no such curve, though single readings can be large or run the other way; tested in mouse RAW 264.7 cells; also: potency is read from the fitted curve at half-maximal effect; % is scaled to controls: 0 for no effect and ±100 for the full control effect; nearly all actives have a fitted effect of over 55% in size
HepG2 viability – qHTS for Inhibitors of TGF-b: Cytotox Counterscreen | HepG2 CAGA-GFP viability, ATP luminescence, 18 h | Potency, µM (titrated, usually from 46.1 µM), for inactives: top-dose activity change, negative = cytotoxicity, actives largely listed as cytotoxic | 410,000 compounds, 0.76% hits | AID 588856, 2011; also: potency is read from the fitted curve at half-maximal effect
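HepG2 CAGA-GFP cells (1000/well, DMEM with 1% FBS) received compound, then TGF-beta at 500 pg/mL final, and were incubated 18 hours at 37 degrees C. Viability was read by CellTiter-Glo luminescence. Media-only wells were set as complete cell-killing and DMSO as no toxicity.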
Giardia killer – Small Molecules that selectively kill Giardia lamblia: qHTS | Giardia lamblia trophozoite viability | activity change, % at 7.66 µM, hits read low | 340,000 compounds, 0.15% hits | AID 540267, 2011; in the data active = activity change below about -80%; inconclusive = between about -30% and that limit;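 also: parasites exposed to compound for two days anaerobically before the ATP read; % is scaled to controls: 0 for no effect and ±100 for the full control effect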
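Trophozoite viability was measured as ATP-dependent luminescence, read 15-30 min after reagent addition. Before that, parasites at 100 cells/well were exposed to compounds for 48 h, anaerobically, at 37 deg C.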
TGFb inhibitor – qHTS for Inhibitors of TGF-b; AID 588855, 2011; HepG2 CAGA-GFP TGF-b/SMAD3 reporter, GFP fluorescence, 18 h; TGF-beta stimulated, 500 pg/mL final; Potency, µM (series often up to 46.1 µM), inactives show at the top dose activity, negative = inhibition, usual class: inhibitors; 410,000 compounds, 1.2% hits; also: potency is read from the fitted curve at half-maximal effect; % is scaled to controls: 0 for no effect and ±100 for the full control effect; nearly all actives have a fitted effect of over 65% in size
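GFP signal (ex488/em500-530) from TGF-beta-stimulated HEPG2 CAGA-GFP cells, 500 pg/mL final, 18 h at 37 degrees C in DMEM plus 1% FBS, normalized to unstimulated and DMSO-stimulated controls.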
S2 tox – Viability Counterscreen for Primary qHTS for Inhibitors of ATXN expression | 400,000 compounds, 0.49% hits | AID 651635, 2014 | S2 cells (HEK-293 line with an ATXN2-luciferase reporter) viability, CellTiter-Fluor protease fluorescence, 24 h | Potency, µM (highest dose often 56.7 µM), most hits filed as cytotoxic; also: potency is read from the fitted curve at half-maximal effect; nearly all actives have a fitted effect of over 40% in size
Starred values were filed as active, the others as inactive. Unless noted, calls follow the shape of the dose curve; as a rule, active = well fitted curve in the direction sought with a large enough effect; inconclusive = small, poorly fitted or top-dose-only effect, or another doubt; inactive = no such curve, though single readings can be large; an effect the other way counts as inactive or inconclusive.

Results for COc1ccc(NC(=O)CN2C(=O)NC3(CCCC3)C2=O)c(OC)c1 ?
ATXN2 expr inh: -7%; uPA generation: 6%; HepG2 viability: -5%; Giardia killer: -15; TGFb inhibitor: -12%; S2 tox: inactive

How did CC1(C)CC(NC(=O)c2ccc(Cl)c(S(=O)(=O)N(Cc3ccccc3)c3ccccc3)c2)CC(C)(C)N1 do in these assays?
ATXN2 expr inh: inconclusive; uPA generation: -13%; HepG2 viability: 18µM*; Giardia killer: -7; TGFb inhibitor: inconclusive

Results for COc1ccc(-c2nc3c(C(=O)NCCN(C)C)cccc3c3ccccc23)cc1 ?
ATXN2 expr inh: 0%; uPA generation: -7%; HepG2 viability: 18µM*; Giardia killer: 6; TGFb inhibitor: 0%; S2 tox: inconclusive

Results for C[N+]1(CC(=O)c2ccc(Br)cc2)CCOCC1 ?
HepG2 viability: -2%; TGFb inhibitor: -15%

What do the screens show for `Cc1c(C(=O)N/N=C/c2ccc(-c3ccccc3[N+](=O)[O-])o2)sc(N)c1C#N`?
ATXN2 expr inh: -20%; uPA generation: 12%; HepG2 viability: -39%; Giardia killer: -2; TGFb inhibitor: 5µM*; S2 tox: inactive

How did COc1cccc(N2CCN(c3nc(-c4ccccc4C)cc(=O)[nH]3)CC2)c1 do in these assays?
ATXN2 expr inh: 0.71µM*; uPA generation: -18%; HepG2 viability: -18%; Giardia killer: 7; TGFb inhibitor: inconclusive; S2 tox: inactive

How did CCC1=NN(C(=O)c2cccc(Br)c2)C(O)(c2ccc(Br)cc2)C1 (stereo not given) do in these assays?
ATXN2 expr inh: inconclusive; uPA generation: -23%; HepG2 viability: -35%; Giardia killer: -12; TGFb inhibitor: 8.9µM*; S2 tox: inconclusive

What do the screens show for `COC(=O)c1ccc(-n2c(C)cc(C(=O)CCl)c2C)cc1`?
ATXN2 expr inh: 15µM*; uPA generation: 6.3µM*; HepG2 viability: 13µM*; Giardia killer: 3; TGFb inhibitor: 20µM*; S2 tox: 30µM*

What do the screens show for `COc1ccc2c(c1)-c1nc(-n3ncc(C(=O)N(C)C(C)c4ccon4)c3C3CC3)ncc1CC2` (stereo not given)?
S2 tox: inactive

What do the screens show for `Cc1ccc(C(=O)NC(=O)OCCn2c(C)cnc2[N+](=O)[O-])cc1`?
ATXN2 expr inh: -11%; uPA generation: 1%; HepG2 viability: -13%; Giardia killer: -88*; TGFb inhibitor: -12%; S2 tox: inactive

What do the screens show for `COc1cccc(-c2nc(-c3ccccc3)no2)c1`?
ATXN2 expr inh: 83%; uPA generation: -2%; HepG2 viability: -20%; Giardia killer: 7; TGFb inhibitor: -14%; S2 tox: inactive

How did CN(C)CCN(Cc1ccsc1)c1ccccn1 do in these assays?
ATXN2 expr inh: 1%; S2 tox: inactive

Results for COc1cccc(Cc2nc3ccccc3nc2SCC(=O)N2CCCCC2C)c1 (stereo not given) ?
ATXN2 expr inh: inconclusive; HepG2 viability: -29%; TGFb inhibitor: 11µM*; S2 tox: inconclusive

Results for COCc1c(C(=O)NC2CCCC2)cnn1-c1nccc(-c2ccco2)n1 ?
S2 tox: inactive

Results for NCCc1c(-c2ccccc2)n(-c2ccccc2)c2ccccc12 ?
ATXN2 expr inh: 28µM*; uPA generation: 2%; HepG2 viability: 20µM*; Giardia killer: 12; TGFb inhibitor: inconclusive; S2 tox: inconclusive

What do the screens show for `Cc1ccc(CS(=O)(=O)c2ncc(Cl)c(C(=O)Nc3nc4ccc(C)cc4s3)n2)cc1`?
ATXN2 expr inh: inconclusive; HepG2 viability: -51%; TGFb inhibitor: -28%

Assay outcomes: PubChem BioAssay, National Center for Advancing Translational Sciences (NCATS)
